“And” between values parts separate entries of the source, which are not always exact repeats. Equal values may be shown once. Results filed as inconclusive are left out. Some compounds were tested as several samples or in several runs, with calls that do not always agree. The source made the active and inactive calls. Calls follow the shape of the dose curve; as a rule, active = well fitted curve in the direction sought with a large enough effect in the repeat runs; inconclusive = weak or mixed curves; inactive = no such curve, though single readings can be large; an effect the other way counts as inactive or inconclusive.

The values below come from PubChem BioAssay (Tox21).

Assay [1] is described as follows: Caspase-3/7 induction in CHO-K1 cells by small molecules, qHTS assay (AID 1346980). Also: nearly all actives have a fitted effect of over 15% in size. Also: potency is read from the fitted curve at half-maximal effect. In short, it runs like this:
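Wild-type CHO-K1 cells exposed to compounds for 17hr at 37 C, 5% CO2. Caspase-3/7 activity then measured by Caspase-Glo 3/7 luminescence after 30min at room temperature.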
On the technique in general: In qHTS, concentration-response curves come from the screen itself.

For assay [2], the target named is Nuclear receptor subfamily 1 group I member 2 (Homo sapiens) (UniProt O75469). Briefly: Human pregnane X receptor (PXR) small molecule agonists, qHTS assay (AID 1346982). Also: nearly all actives have a fitted effect of over 35% in size. Also: potency is read from the fitted curve at half-maximal effect. In short, it runs like this:
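Stable HepG2 line reporting PXR-mediated CYP3A4 expression via luciferase. Treatment: 24 hr with compounds in DMSO at 37 C. Detection: ONE-Glo luminescence.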

The target in assay [3] is Cytochrome P450 2D6 (Homo sapiens) (UniProt P10635). Briefly: Cytochrome P450 Family 2 Subfamily D Member 6 (CYP2D6) small molecule antagonists: luciferase reporter qHTS assay (AID 1671196). Also: nearly all actives have a fitted effect of over 50% in size. Also: potency is read from the fitted curve at half-maximal effect. In short, it runs like this: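 Chemicals tested for interference with CYP2D6 activity; proluciferin substrate, NADPH regeneration, 1 h at room temperature, luminescent detection.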
Sequence of Cytochrome P450 2D6 (Homo sapiens) (P10635 whole entry, looked up): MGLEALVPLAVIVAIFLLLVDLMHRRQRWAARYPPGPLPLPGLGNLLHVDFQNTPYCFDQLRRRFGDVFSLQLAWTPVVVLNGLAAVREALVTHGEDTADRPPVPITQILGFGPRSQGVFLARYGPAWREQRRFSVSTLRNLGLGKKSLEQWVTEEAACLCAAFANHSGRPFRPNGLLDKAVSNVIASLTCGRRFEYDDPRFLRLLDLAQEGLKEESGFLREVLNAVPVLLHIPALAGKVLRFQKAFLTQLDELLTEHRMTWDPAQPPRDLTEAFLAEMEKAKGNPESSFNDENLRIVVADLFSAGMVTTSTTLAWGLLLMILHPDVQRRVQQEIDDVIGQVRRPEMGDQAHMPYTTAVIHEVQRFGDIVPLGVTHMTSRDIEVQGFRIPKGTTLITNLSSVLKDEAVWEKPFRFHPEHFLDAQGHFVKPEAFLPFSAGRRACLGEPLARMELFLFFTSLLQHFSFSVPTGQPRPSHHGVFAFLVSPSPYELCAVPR
On the technique in general: In a reporter assay the amount or activity of a reporter protein is the signal.

The target of assay [4] is Cytochrome P450 2C19 (Homo sapiens) (UniProt P33261). Put plainly: Cytochrome P450 Family 2 Subfamily C Member 19 (CYP2C19) small molecule antagonists: luciferase reporter qHTS assay (AID 1671197). Also: nearly all actives have a fitted effect of over 65% in size. Also: potency is read from the fitted curve at half-maximal effect. Summed up: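 Quantitative high-throughput screen of the Tox21 library using CYP2C19 with proluciferin substrate. Reaction: NADPH regeneration, 37C, 1 h, after 10 min compound preincubation at room temperature. Readout: luminescence.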
Sequence of Cytochrome P450 2C19 (Homo sapiens) (P33261 whole entry, looked up): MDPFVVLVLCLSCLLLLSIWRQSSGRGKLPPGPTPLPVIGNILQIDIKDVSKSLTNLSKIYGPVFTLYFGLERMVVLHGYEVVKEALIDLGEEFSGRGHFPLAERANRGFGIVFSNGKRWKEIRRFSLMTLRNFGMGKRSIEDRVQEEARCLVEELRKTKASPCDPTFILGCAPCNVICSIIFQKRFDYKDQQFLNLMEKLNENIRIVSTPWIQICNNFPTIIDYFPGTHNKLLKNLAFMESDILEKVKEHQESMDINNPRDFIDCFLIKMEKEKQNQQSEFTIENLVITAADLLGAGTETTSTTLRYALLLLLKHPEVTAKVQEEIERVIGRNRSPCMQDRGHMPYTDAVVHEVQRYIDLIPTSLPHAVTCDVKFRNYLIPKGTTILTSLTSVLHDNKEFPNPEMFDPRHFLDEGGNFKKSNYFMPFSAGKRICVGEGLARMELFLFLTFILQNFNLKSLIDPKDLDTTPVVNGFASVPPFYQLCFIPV

For assay [5], the target named is Cytochrome P450 2C9 (Homo sapiens) (UniProt P11712). Briefly: Cytochrome P450 Family 2 Subfamily C Member 9 (CYP2C9) small molecule antagonists: luciferase reporter qHTS assay (AID 1671198). Also: nearly all actives have a fitted effect of over 50% in size. Also: potency is read from the fitted curve at half-maximal effect. In short, it runs like this:
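P450-Glo proluciferin substrate with CYP2C9 enzyme; 10 min RT preincubation, then NADPH regeneration 1 h at 37C; luciferin detection reagent 20 min RT, luminescence in relative luminescence units.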

A short description of assay [6]: Caspase-3/7 induction in HepG2 cells by small molecules, qHTS cell viability counter screen (AID 1346981). Also: nearly all actives have a fitted effect of over 30% in size. Also: potency is read from the fitted curve at half-maximal effect. Summed up:
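Treatment of HepG2 cells with DMSO-delivered compounds ran 16 hr at 37 C following a 5-hr pre-incubation of 2,000 cells/well. CellTiter-Fluor fluorescence, read after 1 hr, served as the viability measure in a qHTS format.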

Assay [7] addresses Nuclear receptor subfamily 1 group I member 2 (Rattus norvegicus) (UniProt Q9R1A7). Briefly: Rat pregnane X receptor (rPXR) activation by small molecules, qHTS assay (AID 1346983). Also: nearly all actives have a fitted effect of over 20% in size. Conditions: rPXR luciferase reporter cells, One-Glo luminescence, 24 h; stronger effect = higher value. Summed up:
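Cell-based rPXR activation assay: rPXR cells, 2,000 per well, rested 5hr at 37 C, then exposed to compounds in DMSO for 24 hr at 37 C. Luciferase activity read by One-Glo luminescence after 30 min at room temperature.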

Assay [8] has as its target Nuclear receptor subfamily 1 group I member 2 (Homo sapiens) (UniProt O75469). Put plainly: Human pregnane X receptor (PXR) activation by small molecules, qHTS assay (AID 1346985). Also: nearly all actives have a fitted effect of over 40% in size. Also: potency is read from the fitted curve at half-maximal effect. In short, it runs like this:
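DPX-2 cells (HepG2 co-transfected with a PXR response element and a CYP3A4-promoter luciferase construct) were seeded at 2,000 per well, rested 5 hr at 37C, then exposed to DMSO-dissolved compounds for 24 hr. Activation was read as luciferase luminescence.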

The target is the same in assay [9]. Put plainly: CYP3A4 induction through human pregnane X receptor (PXR) by small molecules, qHTS assay (AID 1346984). Also: nearly all actives have a fitted effect of over 40% in size. Also: potency is read from the fitted curve at half-maximal effect. Summed up: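 After 24 h at 37C with compound, DPX-2 cells (HepG2, co-transfected PXR response element and CYP3A4 promoter-luciferase) got 3uM final P450-Glo Luciferin-IPA for 3 h; One-Glo luminescence followed.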
% is scaled to controls: 0 for no effect and ±100 for the full control effect.

Sequence of Cytochrome P450 2C9 (Homo sapiens) (P11712 whole entry, looked up): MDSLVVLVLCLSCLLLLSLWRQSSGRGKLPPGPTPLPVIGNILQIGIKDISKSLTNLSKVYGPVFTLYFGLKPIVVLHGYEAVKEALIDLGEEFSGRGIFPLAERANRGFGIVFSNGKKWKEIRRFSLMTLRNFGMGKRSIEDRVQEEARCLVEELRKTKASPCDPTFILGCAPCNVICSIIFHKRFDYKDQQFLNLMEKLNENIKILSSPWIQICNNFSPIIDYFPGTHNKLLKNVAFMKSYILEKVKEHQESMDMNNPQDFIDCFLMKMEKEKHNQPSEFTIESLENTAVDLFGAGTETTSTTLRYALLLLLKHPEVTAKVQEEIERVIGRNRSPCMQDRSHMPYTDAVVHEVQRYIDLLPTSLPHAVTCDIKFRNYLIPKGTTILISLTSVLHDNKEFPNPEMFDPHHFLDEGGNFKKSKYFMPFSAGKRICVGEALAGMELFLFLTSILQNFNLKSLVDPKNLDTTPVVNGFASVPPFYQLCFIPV
Sequence of Nuclear receptor subfamily 1 group I member 2 (Rattus norvegicus) (Q9R1A7 whole entry, looked up): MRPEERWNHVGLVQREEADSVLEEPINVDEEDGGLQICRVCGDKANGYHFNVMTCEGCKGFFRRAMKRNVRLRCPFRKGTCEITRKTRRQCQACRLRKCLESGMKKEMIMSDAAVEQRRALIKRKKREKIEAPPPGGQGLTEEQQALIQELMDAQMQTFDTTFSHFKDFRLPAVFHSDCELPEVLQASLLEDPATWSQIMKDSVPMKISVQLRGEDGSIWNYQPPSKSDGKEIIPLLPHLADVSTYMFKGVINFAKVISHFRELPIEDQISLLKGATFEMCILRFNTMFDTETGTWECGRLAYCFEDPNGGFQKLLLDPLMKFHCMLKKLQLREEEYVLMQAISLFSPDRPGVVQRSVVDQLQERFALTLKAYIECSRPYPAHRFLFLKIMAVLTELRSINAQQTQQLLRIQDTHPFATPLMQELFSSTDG
Sequence of Nuclear receptor subfamily 1 group I member 2 (Homo sapiens) (O75469 whole entry, looked up): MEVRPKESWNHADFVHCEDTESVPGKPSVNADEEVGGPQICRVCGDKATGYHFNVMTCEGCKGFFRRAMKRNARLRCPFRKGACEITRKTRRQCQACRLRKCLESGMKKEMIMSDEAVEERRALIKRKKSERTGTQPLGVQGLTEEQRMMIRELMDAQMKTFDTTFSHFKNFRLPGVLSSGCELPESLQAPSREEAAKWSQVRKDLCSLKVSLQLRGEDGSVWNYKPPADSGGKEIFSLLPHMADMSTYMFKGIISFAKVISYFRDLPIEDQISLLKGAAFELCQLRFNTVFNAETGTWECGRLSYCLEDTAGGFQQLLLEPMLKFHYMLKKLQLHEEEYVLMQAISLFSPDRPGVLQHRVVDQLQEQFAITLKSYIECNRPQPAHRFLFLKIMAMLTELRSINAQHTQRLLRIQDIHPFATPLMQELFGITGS

As to `CCN(CC)c1ccc2c(C)cc(=O)oc2c1`, the Potency entry in assay [1], in [3] and in assay [5] was “inactive” in each case. In addition, the Potency was 54.9 µM (active) and 48.6 µM (active) in [2]; 40.2 µM (active) and 31.7 µM (active) in assay [4].

For the compound `CCC(=O)/C=C/C1C(C)=CCCC1(C)C` (centres undefined), the Potency entry in assay [1], in [6] and in assay [3] was “inactive” each time. Also, the Potency is 34.5 µM (active) in [2]; 44.9 µM (active) and 15.9 µM (active) in assay [4]; 31.7 µM (active) in assay [5].

In the case of `CC(C(O)c1ccc(O)cc1)N1CCC(Cc2ccccc2)CC1` (centres undefined), the Potency result in assay [1], in [2], in [8] and in assay [5] was “inactive” throughout. In addition, the max activation in assay [7] is -2.92% (inactive).

For `CCCCOCCOC(=O)c1ccccc1C(=O)OCCOCCCC`, the Potency entry in assay [1] and in assay [6] was “inactive” each time. The Potency in [2] was 59.8 µM (active) and inactive; in assay [3], 31 µM (active) and 25.2 µM (active); in [4], 3.48 µM (active) and 1.78 µM (active); in [5], 6.95 µM (active) and 7.1 µM (active).

Regarding `CC(C)(C)c1ccccc1`, the Potency entry in [1], in assay [2], in assay [3] and in assay [4] was “inactive” in each case.

For `O=C1OC2(c3ccc(O)cc3Oc3cc(O)ccc32)c2ccccc21`, the Potency result in assay [1] and in assay [3] was “inactive” throughout. Further, the Potency in assay [2] is 21.7 µM (active) and inactive; in assay [9], 14.1 µM (active); in assay [4], 20 µM (active) and 4.9 µM (active); in [5], 11.2 µM (active). In addition, the max activation in assay [7] was 0.287% (inactive).

Consider `NNCCc1ccccc1`, for which the Potency result in assay [1] and in [9] was “inactive” each time. Moreover, the Potency is 27.4 µM (active) and 26.6 µM (active) in [2]; 12.6 µM (active) in [8]; 2.25 µM (active) and 12.3 µM (active) in assay [3]; 6.35 µM (active) and 13.8 µM (active) in assay [4]; 25.3 µM (active) and 17.4 µM (active) in [5].

Turning to `BrC1CCC(Br)C(Br)CCC(Br)C(Br)CCC1Br` (centres undefined), the Potency in assay [1] was 60.9 µM (active); in assay [2], 54.3 µM (active) and 46.1 µM (active); in assay [4], 1.26 µM (active) and 1.34 µM (active); in assay [5], 10.7 µM (active). For the same compound, the Potency entry in assay [6] and in assay [3] was “inactive” throughout.

With `CC1COc2c(N3CCN(C)CC3)c(F)cc3c(=O)c(C(=O)O)cn1c23` (centres undefined), the Potency entry in [1], in assay [3], in [4] and in [5] was “inactive” in each case. The max activation in assay [7] was -3.36% (inactive).

For the compound `COc1ccc(CCN(C)CCCC(C#N)(c2ccc(OC)c(OC)c2)C(C)C)cc1OC` (centres undefined), the Potency result in assay [3], in assay [4] and in [5] was “inactive” each time.

With `Oc1ccc(Cl)cc1Cc1cc(Cl)ccc1O`, the Potency entry in [1] and in assay [8] was “inactive” each time. For the same compound, the Potency in [2] was 22.1 µM (active) and 27.3 µM (active); in assay [4], 3.62 µM (active) and 2.83 µM (active) and 3.09 µM (active); in [5], 8.11 µM (active) and 5.64 µM (active) and 4.9 µM (active). The max activation in assay [7] is -2.03% (inactive).

Turning to `NC(N)=NC(=O)Cc1c(Cl)cccc1Cl`, the Potency entry in assay [1], in [6], in [2], in assay [4] and in [5] was “inactive” in each case.

As for `CCOc1ccc2c(c1)C(C)=CC(C)(C)N2`, the Potency was 60.8 µM (active) and 54.5 µM (active) in assay [2]; 11.2 µM (active) and 10 µM (active) in assay [3]; 7.93 µM (active) and 5.64 µM (active) in assay [5].

Take `O=C(O)c1cc(Cl)cc(Cl)c1`: the Potency entry in assay [1], in assay [2] and in assay [4] was “inactive” in each case. Moreover, the Potency in [3] was 35.4 µM (active).

Regarding `CCN(CC)C(=O)Nc1ccc(OCC(O)CNC(C)(C)C)c(C(C)=O)c1` (centres undefined), the Potency result in [1], in assay [6], in assay [2], in [9], in assay [8] and in assay [4] was “inactive” each time. In addition, the Potency result in assay [5] was “inactive”. Moreover, in assay [7], the max activation is 1.62% (inactive).

With `CC(C)CCOC(=O)c1ccc(N(C)C)cc1`, the Potency result in assay [1], in assay [6], in [2], in [9], in assay [8] and in assay [3] was “inactive” each time. The Potency in assay [4] is 4.9 µM (active); in [5] it was 8.71 µM (active).

`CCN1CCCC1CNC(=O)c1cc(S(=O)(=O)CC)c(N)cc1OC` (centres undefined): the Potency result in [1], in assay [6], in [2], in assay [4] and in [5] was “inactive” throughout. The Potency in assay [3] was 9.77 µM (active).

Consider `COc1cc(C(=S)N2CCOCC2)ccc1O`, for which the Potency result in [1], in [2], in assay [9], in assay [8], in [3] and in assay [5] was “inactive” in each case. In addition, the max activation in assay [7] was -1.33% (inactive).

With `CN1C(=O)c2ccc([N+](=O)[O-])cc2C1=O`, the Potency result in [1] and in assay [6] was “inactive” in each case. In assay [4], the Potency is 70.9 µM (active).

On to `O=C(O)CCc1ccccc1`, for which the Potency entry in assay [1], in [2], in assay [3], in assay [4] and in [5] was “inactive” each time.

On to `CC(C)(O)CCC(C)(C)O`, for which the Potency entry in assay [1], in [2], in assay [3], in assay [4] and in assay [5] was “inactive” each time.

In the case of `CC(C)CCCCCCc1ccc(O)cc1`, the Potency was 24.8 µM (active) in assay [1]; 55.4 µM (active) in assay [6]; 22.1 µM (active) and 9.69 µM (active) in assay [2]; 28.2 µM (active) in [8]; 40.6 µM (active) and inactive in assay [3]; 3.62 µM (active) and 4.48 µM (active) in assay [4]. For the same compound, the Potency in assay [5] was 9.1 µM (active) and 12.6 µM (active). The max activation in assay [7] is -6.01% (inactive). In assay [9], the Potency result was “inactive”.

Consider `Oc1c(Cl)cc(Cl)c(Cl)c1Cc1c(O)c(Cl)cc(Cl)c1Cl`, for which the Potency entry in assay [1] and in assay [3] was “inactive” in each case. Further, the max activation in assay [7] is -22.6% (inactive). Further, the Potency in assay [4] is 70.8 µM (active) and 79.6 µM (active) and inactive; in assay [5] it was 2 µM (active) and 3.56 µM (active) and 1.74 µM (active).

In the case of `CC(C)(c1ccccc1)c1ccc(Nc2ccc(C(C)(C)c3ccccc3)cc2)cc1`, the Potency entry in [1], in assay [6], in assay [2], in assay [3] and in assay [4] was “inactive” each time. In assay [5], the Potency was 3.55 µM (active) and 5.64 µM (active).

Consider `NC(N)=Nc1nc(CSCC/C(N)=N/S(N)(=O)=O)cs1`, for which the Potency entry in assay [1], in assay [2], in [3], in assay [4] and in [5] was “inactive” throughout.

As for `CCCCC/C=C/CC1CC(=O)OC1=O` (centres undefined), the Potency result in assay [1], in [6], in assay [2], in assay [3] and in [5] was “inactive” throughout.

As for `CCCCCCCCCCCC[N+](C)(C)C`, the Potency result in [1], in [6] and in [5] was “inactive” throughout. Besides, the Potency in [2] is 24.3 µM (active) and 61.1 µM (active); in assay [3], 3.55 µM (active) and 3.56 µM (active) and 2.24 µM (active); in [4], “inactive and 79.6 µM (active)”.

For the compound `CC(=O)Nc1ccc(C(=O)CCl)cc1`, the Potency entry in assay [1] and in assay [6] was “inactive” in each case. Also, the Potency in assay [2] is 21.8 µM (active) and 24.3 µM (active); in [4], “inactive and 79.6 µM (active)”; in assay [5] it was 63.3 µM (active).

On to `CCC(C)(Oc1ccc(C2(c3ccc(OC(C)(CC)C(=O)O)cc3)CCCCC2)cc1)C(=O)O` (centres undefined), for which the Potency entry in assay [1], in assay [6], in [2], in [9], in assay [8] and in assay [3] was “inactive” in each case. Further, the Potency result in assay [4] and in assay [5] was “inactive” each time. In addition, the max activation in assay [7] was -0.804% (inactive).
